By AC50 is commonly meant the midpoint of the concentration-response curve, whichever way the signal moves.

This note sets out measurements from PubChem BioAssay (EPA / NIEHS).

Records with an inconclusive call do not appear. Calls of active or inactive are those of the source. Rule for the calls: active = hit-call score of the fitted dose curve at least 0.9, where 1 is the maximum; inconclusive = response in the unintended direction; inactive = score below 0.9.

The assay in a line: ACEA_ER_AUC_viability: ACEA Biosciences xCELLigence Real-Time Cell Analysis on Estrogen Receptor Agonism for Viability (AID 2283782).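 Note: continuous compound exposure with impedance area under curve over 80 h; hit means loss of impedance signal meaning reduced cell growth or viability.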 A digest of the protocol: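 T47D cells preconditioned in phenol red-free RPMI with charcoal-stripped FBS, then dosed with 8-point 1:4 series from 100 uM (up to 0.5% DMSO). Impedance monitored up to ~80 h; area-under-curve loss versus DMSO taken as viability.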
Regarding `Cc1ccc(S)cc1`, the molecule was classed as inactive.

Turning to `CCCCCC(=O)OCCc1ccccc1`, the AC50 is 78.9 µM (active).

For the molecule `CCCCCCCCCCCCCC(=O)O`, the molecule was called inactive.

As to `CCCC(=O)OCCC(C)CCC=C(C)C` (centres undefined), the AC50 was 77.8 µM (active).

In the case of `C=C(C)C(=O)O`, the outcome was inactive.

As to `O=C(O)CCCCCCCCCCC(=O)O`, the AC50 was 37.7 µM (active).

Regarding `CCCCCCCCCCCCN`, the AC50 is 66.3 µM (active).

As for `CC1=CCC2C(C1)C2(C)C` (centres undefined), the outcome was inactive.

As to `O=C1CCc2ccccc2O1`, the AC50 is 38 µM (active).

For the molecule `CC(=O)Nc1ccc(C)cc1C`, the molecule was classed as inactive.

As to `CCCCN`, the AC50 was 45.1 µM (active).

Turning to `CC(CCO)CCCC(C)(C)O` (centres undefined), the AC50 was 50.5 µM (active).

With `CCCCCCC#CC(=O)OC`, the result was inactive.

Turning to `CCCCCNCCCCC`, the result was inactive.

Turning to `N#Cc1ccccc1`, the outcome was inactive.

`C=C(C)C1CCC(C)CC1O` (centres undefined): the AC50 is 50 µM (active).

As for `CC1(C)C(=O)N(Br)C(=O)N1Cl`, the molecule was classed as inactive.

Consider `Nc1cc([N+](=O)[O-])ccc1O`, for which the AC50 was 9.92 µM (active).

Take `Nc1cc([N+](=O)[O-])ccc1Cl`: the AC50 was 76.3 µM (active).

For `CC(=O)c1c(C)cc(C(C)(C)C)cc1C`, the AC50 is 77.7 µM (active).

Take `CC(CC(C)(C)C)CC(C)(C)CC(C)(C)C` (centres undefined): the molecule was classed as inactive.

`Cc1cccc(C)c1[N+](=O)[O-]`: the outcome was inactive.

On to `CCCCCCCCC`, for which the molecule was classed as inactive.

`Nc1cccc(S(=O)(=O)c2cccc(N)c2)c1`: the call was inactive.

As for `C=C(C)[C@@H]1CCC2=CC(=O)C[C@@H](C)[C@]2(C)C1`, the AC50 is 80.7 µM (active).

Take `C=C(C)C(=O)O[C@H]1C[C@@H]2CC[C@@]1(C)C2(C)C`: the call was inactive.

Take `C=C[Si](OCC)(OCC)OCC`: the outcome was inactive.

Regarding `CCCCCCOC(=O)CCCCC`, the call was inactive.

Take `Nc1ccc(S(=O)(=O)O)c(N)c1`: the molecule was classed as inactive.

With `CO[Si](C)(OC)c1ccccc1`, the outcome was inactive.

Turning to `CC(C)CCCCCCCOC(=O)c1ccc(C(=O)OCCCCCCCC(C)C)c(C(=O)OCCCCCCCC(C)C)c1`, the result was inactive.

Take `CC(=O)C=CC1=C(C)CCCC1(C)C`: the molecule was classed as inactive.

As to `CCCCOCCOCCOCCOCCO`, the call was inactive.

Turning to `Cc1ccc(O)c(C(C)(C)C)c1`, the AC50 was 26.2 µM (active).
